JMJD2E inh: blocks human JMJD2E demethylase activity. Potency, µM (doses to about 57.1 µM), for the others: top-dose activity change, negative = inhibition, hits mostly inhibitors. B2RXH2. JMJD2E catalytic domain, FDH-coupled NADH fluorescence (FDH is formaldehyde dehydrogenase). actives 1.6% (n = 230,000); active = well fitted inhibition curve with a large enough effect, not every such curve was filed as active; inconclusive = small, poorly fitted or top-dose-only effect, or another doubt; inactive = no such curve, though single readings can be large or run the other way;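 note: potency is the fitted concentration of half-maximal effect; 0% = wells with enzyme and -100% = buffer wells without enzyme; nearly all actives have a fitted effect of over 50% in size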
JMJD2A Tudor inh: inhibitors of human JMJD2A Tudor domain; O75164; AlphaScreen JMJD2A-Tudor / H3K4me3 peptide binding; Potency, µM (highest dose often 114 µM), inactives show top-dose activity change, negative = inhibition, usual class: inhibitors; actives 4.4% (n = 390,000); AID 504339; note: potency is the fitted concentration of half-maximal effect; % is set by controls: 0 for no effect and ±100 for the full control effect; nearly all actives have a fitted effect of over 50% in size
BAZ2B block: inhibitors of human BAZ2B bromodomain | Q9UIF8 | AlphaScreen BAZ2B-H3K14Ac peptide displacement | Potency, µM (top dose mostly 114 µM), for the others: top-dose activity change, negative = inhibition, usual class: inhibitors | actives 4.4% (n = 360,000); note: potency is the fitted concentration of half-maximal effect; % is set by controls: 0 for no effect and ±100 for the full control effect; nearly all actives have a fitted effect of over 60% in size
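BAZ2B (50 nM) with biotin-H3(5-23)K14Ac peptide (50 nM) in PBS pH 7.4, 0.01% Tween-20, preformed 30 min, then compound 30 min at room temperature; top concentration 110uM. AlphaScreen streptavidin donor/nickel chelate acceptor beads (10 ug/mL final), 20 min dark, signal read.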
PI5P4Ka inh: inhibitors of human PI5P4K alpha | max response, % | PI5P4Kalpha enzyme, ADP-Glo luminescence, 60 min; active compounds read low | actives 1.2% (n = 330,000) | P48426; active = max response of -50% or lower; inconclusive = between -30% and -50%; inactive = -30% or higher; note: value at the top dose of about 77 µM; % is set by controls: 0 for no effect and ±100 for the full control effect
Target sequence (P48426 whole entry, looked up): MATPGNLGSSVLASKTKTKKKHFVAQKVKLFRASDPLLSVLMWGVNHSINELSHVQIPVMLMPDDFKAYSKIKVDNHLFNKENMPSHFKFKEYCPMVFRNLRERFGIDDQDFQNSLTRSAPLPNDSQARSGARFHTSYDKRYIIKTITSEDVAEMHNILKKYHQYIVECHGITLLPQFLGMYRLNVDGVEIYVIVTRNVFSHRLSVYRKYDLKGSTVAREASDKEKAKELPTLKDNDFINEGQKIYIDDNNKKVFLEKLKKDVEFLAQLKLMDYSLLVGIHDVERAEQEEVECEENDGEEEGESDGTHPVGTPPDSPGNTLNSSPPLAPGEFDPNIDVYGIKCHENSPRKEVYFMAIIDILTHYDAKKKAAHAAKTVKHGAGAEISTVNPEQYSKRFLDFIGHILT
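Compounds were pin-transferred onto PI5P4Kalpha and substrate in HEPES pH 7.4 buffer with EGTA, CHAPS and 5% DMSO. ATP (5 microM final) started the reaction, which ran 60 minutes at room temperature before ADP-Glo detection.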
HP1b chromo inh: HP1-beta chromodomain-methylated histone interaction inhibition. AlphaScreen HP1-beta / biotin-H3K9me3 peptide binding. Potency, µM (highest dose often 114 µM), for inactives: at the top dose activity change, negative = inhibition, hits mostly inhibitors. AID 540317. actives 0.56% (n = 390,000). P83916; note: potency is the fitted concentration of half-maximal effect; nearly all actives have a fitted effect of over 70% in size
Target sequence (P83916 whole entry, looked up): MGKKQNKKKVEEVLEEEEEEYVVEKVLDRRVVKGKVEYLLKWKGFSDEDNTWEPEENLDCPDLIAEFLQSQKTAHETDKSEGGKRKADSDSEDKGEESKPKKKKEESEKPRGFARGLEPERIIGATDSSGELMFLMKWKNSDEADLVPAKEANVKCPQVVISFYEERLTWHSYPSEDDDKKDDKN
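Compound inhibition of the preformed complex between 50 nM HP1-beta and 50 nM biotinylated H3K9me3 peptide was read by AlphaScreen. Buffer was PBS pH 7.4 with 0.01% Tween-20. Incubations ran 30 min at room temperature, with 10 ug/mL donor/acceptor beads.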
L3MBTL1 inh: blocks human L3MBTL1 | actives 0.66% (n = 230,000) | AlphaScreen L3MBTL1–H3K9me1 peptide binding | AID 485360 | Potency, µM (titrated, usually from 57.1 µM), without a hit: at the top dose activity, negative = inhibition, usual class: inhibitors; note: potency is the fitted concentration of half-maximal effect; % is set by controls: 0 for no effect and ±100 for the full control effect; nearly all actives have a fitted effect of over 60% in size
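L3MBTL1 (50 nM) pre-complexed 30 min with biotinylated H3(1-15)K9me1 peptide (75 nM), then compounds added for 30 min at room temperature; AlphaScreen streptavidin donor/nickel chelate acceptor beads (10 ug/mL final) read after 30 min dark incubation.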
The depositor's hits bear a star; ? = inconclusive; / = no result shown; [ ] = another dose, or the depositor's remark. The list is not random: actives were taken first. Their share in the collection is about 5.7%. Unless noted, calls come from the whole dose curve; as a rule, active = well fitted inhibition curve with a large enough effect; inconclusive = small, poorly fitted or top-dose-only effect; inactive = no such curve, though single readings can be large or run the other way.

SMILES	JMJD2E inh	JMJD2A Tudor inh	BAZ2B block	PI5P4Ka inh	HP1b chromo inh	L3MBTL1 inh
COc1ccc(Br)cc1CN1CCSCC1	/	3.5µM*	?	6	56µM*	1%
COCCNC(=O)Cn1c(-c2cccs2)cc2cc(Cl)ccc21	/	-11%	-12%	/	24%	/
O=C1C=CC(=O)N1CCCCCCN1C(=O)C=CC1=O	2%	18µM*	-25%	-58*	?	-6%
CCOc1ccc(N2CC(c3nc4ccccc4n3CCCOc3ccc(OC)cc3)CC2=O)cc1 (stereo unspecified)	/	?	?	/	5%	/
COc1ccccc1-c1nnc2n1N=C(C)CS2	2%	56µM*	-3%	/	34%	1%
C/C(=N\NC(=O)c1ccccc1O)C1C(=O)c2ccccc2C1=O	?	8%	?	-3	23%	/
CCCOc1cccc(C(=O)N2CCCCC2CCN2CCCCC2)c1 (stereo unspecified)	/	-19%	-10%	/	19%	/
NNc1ccc(Cl)nn1	-12%	8.9µM*	20µM*	5	79µM*	-23%
O=C(NCCC1CCCCN1S(=O)(=O)c1ccccc1)C(=O)NC1CCCC1 (stereo unspecified)	/	-7%	-4%	-1	28%	8%
CCCC(=O)N(Cc1cc(=O)[nH]c2ccccc12)c1cccc(C)c1	/	?	-5%	-13	-10%	/
O=C(Nc1ccc(F)cc1)Nc1ccc(NC(=O)c2ccccc2O)cc1	?	-18%	-12%	4	-5%	-26%
Cc1oc2cc3oc(=O)c(CCC(=O)NCCc4ccccc4F)c(C)c3cc2c1C	/	-14%	-6%	/	11%	/
Cc1ccccc1-c1cc(C(=O)Nc2sc(C(=O)OC(C)C)c(C)c2C#N)c2ccccc2n1	?	56µM*	-1%	-24	?	-6%
CCn1c(S(=O)(=O)O)nc2ccccc21	-1%	-2%[11.4 µM]	-5%	-6	55%	18%
Cc1ccc(/C=C/C(=O)O)cc1S(=O)(=O)N(C)CCO	0%	-2%[57.1 µM]	8%	-64*	64%	7%
Cc1cc(F)ccc1NC(=O)CCS(=O)(=O)c1cccc2nsnc12	/	-16%	1%	/	15%	/
O=C(O)CCN1C(=O)/C(=C/c2cn(-c3ccccc3)nc2-c2cccs2)SC1=S	1%	22µM*	-12%	-3	?	0%
Oc1[nH]c2ccc(Br)cc2c1N=NC(=S)N1CCOCC1	?	18µM*	45µM*	-54*	-37%	?
CC1=NN(c2ccccc2)C(=O)/C1=C/c1cc2cc(C)ccc2nc1N1CCCCC1	?	/	8.9µM*	/	/	-17%
CN(C)CCOc1ccc(-c2c(-c3ccccc3)sc3ccccc23)cc1	/	40µM*	/	18	?	-7%
N#Cc1c(-c2ccccc2)cc(-c2cccs2)nc1SCC(=O)O	/	-13%	-5%	-2	4%	/
CCOC(=O)C1=C(C)N(CCCC(=O)O)C(=O)NC1c1ccc([N+](=O)[O-])cc1 (stereo unspecified)	-14%	-9%	3%	-86*	37%	-1%
COc1cc2ccccc2cc1C(=O)N(CCN(C)C)c1nc2c(OC)ccc(OC)c2s1	/	40µM*	?	-9	?	/
CCN(CCNC(=O)C1CCCN(Cc2nc(-c3ccc(OC)cc3)oc2C)C1)c1ccccc1 (stereo unspecified)	1%	32µM*	11µM*	/	-42%	?
Cc1cc(F)ccc1NC(=O)C(C(C)C)N1Cc2ccccc2C1=O (stereo unspecified)	/	-21%	-6%	/	37%	/
SMILES	JMJD2E inh	JMJD2A Tudor inh	BAZ2B block	PI5P4Ka inh	HP1b chromo inh	L3MBTL1 inh
Cc1ccc(C)c(-n2c(CCC(=O)O)ccc2-c2ccc(Cl)cc2)c1	/	?	40µM*	/	-13%	/
COc1cccc(/C=C2\SC(=S)NC2=O)c1OS(=O)(=O)c1ccc(NC(C)=O)cc1	13%	-35%	?	?	-2%	-9%
COc1ccc(NC(C)C(=O)Nc2cc(C(F)(F)F)ccc2N2CCOCC2)c(OC)c1 (stereo unspecified)	-2%	45µM*	32µM*	0	?	?
Cc1ccc(NC(=O)COc2ccccc2)c(NC(=O)c2ccco2)c1	/	5%	-17%	-1	16%	/
O=C(Cc1ccc(S(=O)(=O)N2CCOCC2)s1)NCC1CCCCC1	3%	-23%	?	?	-9%	/
CCOC(=O)c1c(C)sc(-c2c(-c3cc(C)ccc3C)[nH]c3c2c(=O)n(C)c(=O)n3C)c1O	/	?	79µM*	/	5%	/
CC(/C=C/c1ccccc1F)=N\NC(=O)c1ccc(Cl)cc1	-1%	22µM*	-3%	-68*	-18%	43%
CCOc1ccc(C(=O)NCCc2sc(-c3cccc(F)c3)nc2C)cc1OCC	/	-12%	4%	/	30%[57 µM]	/
COc1ccc(CNCC(O)COc2ccc(C(C)(C)c3ccccc3)cc2)cc1 (stereo unspecified)	/	10µM*	40µM*	37	?	/
Fc1ccc(-c2oncc2-c2nnnn2-c2ccccc2)cc1F	6%	-2%[57.1 µM]	0%	7	71%	-1%
COc1cc(NCCCCCCN)c2ncccc2c1OC	/	56µM*	/	?	?	/
O=C(Cn1cnc2ccccc21)N/N=C/c1ccccn1	-3%	-10%	10µM*	-6	23%	11%
CCC1=NN2C(=N)/C(=C/c3ccc(OS(=O)(=O)c4ccccc4)cc3)C(=O)N=C2S1	/	-31%	-5%	-63*	5%	/
Cc1ccc(-c2nc3cnccn3c2Nc2ccccc2)o1	?	?	-33%	-14	?	-3%
CN1CCN(C2=Cc3ccc(Cl)cc3Sc3ccc(F)cc32)CC1	-6%	56µM*	50µM*	22	-32%	-6%
Cc1ccc(CN2CCN(/N=C/c3cccs3)CC2)cc1	3%	-25%[57.1 µM]	45µM*	-2	?	-6%
CCOc1ccc(NC(=O)CC2C(=O)N(CC)C(=S)N2CCN2CCOCC2)cc1 (stereo unspecified)	-3%	50µM*	-9%	7	-4%	28%
c1ccc(COc2ccc(OCCn3cncn3)cc2)cc1	2%	-10%	-18%	0	40%	20%[11.4 µM]
O=C(NCc1ccco1)C1Cc2ccccc2CN1S(=O)(=O)c1ccccc1F (stereo unspecified)	/	40µM*	/	-61*	?	/
COCCn1c(CNC(=O)c2cccc(N(C)C)c2)nc2cccnc21	/	-10%	-2%	/	5%[57 µM]	/
COc1cc2[nH]c(=O)n(Cc3ccc(C(=O)N4CCN(c5cccc(C)c5C)CC4)cc3)c(=O)c2cc1OC	/	-18%	-4%	/	13%	/
